Out of some 76,000 compounds screened, about 1,900 (2.5%) were called active. Not shown: some 5% with an inconclusive outcome. Calls follow the shape of the dose curve; as a rule, active = well fitted inhibition curve with a large enough effect; inconclusive = small, poorly fitted or top-dose-only effect; inactive = flat fitted curve, though single readings scatter. The sample as a whole holds a higher share of actives than the screen did.
What follows are compounds tested against Luciferin 4-monooxygenase (Photinus pyralis) (UniProt P08659) (assay: Firefly luciferase inhibition profiling of diverse chemical library using quantitative high-throughput screening). Settings: purified P. pyralis luciferase, luminescence, biochemical; series mostly up to 172 µM; activity change, negative = inhibition: at the top concentration.
Sequence of Luciferin 4-monooxygenase (Photinus pyralis) (P08659 whole entry, looked up): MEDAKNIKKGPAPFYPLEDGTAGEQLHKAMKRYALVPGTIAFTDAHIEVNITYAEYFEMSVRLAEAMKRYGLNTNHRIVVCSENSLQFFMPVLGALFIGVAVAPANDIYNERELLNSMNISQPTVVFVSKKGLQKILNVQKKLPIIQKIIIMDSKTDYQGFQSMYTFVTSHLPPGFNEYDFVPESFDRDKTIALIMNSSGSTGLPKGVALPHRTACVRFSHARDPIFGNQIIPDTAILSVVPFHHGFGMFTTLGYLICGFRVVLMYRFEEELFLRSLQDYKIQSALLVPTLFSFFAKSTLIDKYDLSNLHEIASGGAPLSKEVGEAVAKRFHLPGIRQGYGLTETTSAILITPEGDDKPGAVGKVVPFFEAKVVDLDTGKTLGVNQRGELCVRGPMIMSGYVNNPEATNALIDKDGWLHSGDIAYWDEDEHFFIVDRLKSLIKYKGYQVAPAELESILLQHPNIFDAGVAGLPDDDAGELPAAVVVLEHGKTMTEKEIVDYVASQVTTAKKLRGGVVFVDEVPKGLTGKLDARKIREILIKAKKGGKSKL
From the text: Firefly (Photinus pyralis) luciferase is one of the most commonly used transcriptional reporters for a number of reasons. It is considered one of the more dynamically responsive reporters - that is, responsive to changes in reporter transcription - as it requires no post-translational modifications and is enzymatically active directly after protein synthesis (Wood, 1998). Additionally, the half-life of the luciferase protein is short relative to other reporter-gene products (Wood, 1995). Whereas reporters with long half-lives potentially allow for increased signal due to accumulation of reporter-gene product, once accumulated in the cell, dynamic changes in reporter-gene expression may be difficult to detect(Fan and Wood, 2007; Almond et al., 2004). It has been shown that wild-type P. pyralis luciferase has a half-life of approximately four hours in mammalian cells (Thompson et al., 1991). Firefly luciferase reporter-gene assays are also generally considered one of the most sensitive assay types (Wood, 1995; Wood, 1998). Although light produced in a bioluminescence reaction is of lower intensity than that produced during fluorescence emission, this is offset by little to no background light inherent to luminescent assays. Thus the luciferase reporter can be expressed at much lower levels than fluorescent proteins while still providing robust signal. However, it was initially observed, in 1991, by Thompson et al., that compounds that resemble the substrates of firefly luciferase (FLuc) can act as competitive inhibitors of the enzyme, and that these compounds, upon interaction with luciferase in the cell, can actually stabilize the protein and increase its half-life. Accumulated intracellular FLuc protein can be measured as an increase in luminescence signal, upon addition of detection reagents (which contain high concentrations of FLuc substrates) commonly used in high-throughput screening. In cell-based reporter gene assays that use FLuc as the reporter gene to quantitate the potential influence of a given compound against the target biology, this apparent increase in luminescence can mistakenly be interpreted as identification of a compound that is active against the target of interest. FLuc inhibitory compounds that stabilize the FLuc protein will give an identical read-out, making it difficult to distinguish compounds that are active against the target from those active against FLuc. In summary, the results generated here constitutes a valuable resource for the scientific community and provides insight on identifying compounds with inhibitory activity for the commonly-used reporter, firefly luciferase. References: -Almond, B., Zdanovsky, A., Zdanovskaia, M., Ma, D., Stecha, P., Paguio, A., Garvin, D., and Wood, K. (2004). Introducing the Rapid Response Reporter Vectors. Promega Notes 87, 18-22. -Fan, F., and Wood, K.V. (2007). Bioluminescent assays for high-throughput screening. Assay Drug Dev Technol 5, 127-136. -Thompson, J.F., Hayes, L.S., and Lloyd, D.B. (1991). Modulation of firefly luciferase stability and impact on studies of gene regulation. Gene 103, 171-177. -Wood, K.V. (1998). The chemistry of bioluminescent reporter assays. Promega Notes 65, 14-20. -Wood, K.V. (1995). Marker proteins for gene expression. Curr Opin Biotechnol 6, 50-58.
Reagents: 50mM Tris acetate, pH 7.5; 10mM Mg acetate; 10uM D-luciferin (Sigma #L9504); 10uM ATP; 0.01% Tween-20; 0.05% BSA; 10nM P. pyralis luciferase (Sigma #L9506) Control compounds used were two known firefly luciferase inhibitors (compounds (2) and (5) in Auld et al., 2010), and DMSO. Assay Summary: Three microliters containing firefly luciferase substrates in buffer (final concentrations: 50mM Tris acetate, pH 7.5, 10mM Mg acetate, 0.01% Tween-20, 0.05% BSA, 10uM D-luciferin, and 10uM ATP) are dispensed into each well of a Greiner white, solid-bottom 1536-well format plate using a flying reagent dispenser (FRD). […]
% is scaled to controls: 0 for no effect and ±100 for the full control effect.
Also: nearly all actives have a fitted effect of over 65% in size.

| Compound | Potency | activity change, negative = inhibition |
| --- | --- | --- |
| COc1ccc(C(=O)N2[C@H]3CC[C@@H]2c2cnc(-c4ccccc4)nc2C3)c(OC)c1 | – | 4.83% [at 115 µM] (inactive) |
| Cc1ccc(C(=O)NC[C@H]2C[C@@H]3CCN2C[C@@H]3c2cc(-c3ccco3)nc(C)n2)cc1 | – | 10.1% (inactive) |
| COc1cc2c(cc1OCc1ccncc1)NC(=O)C21CCN(c2ncc(F)cn2)CC1 | – | -12.5% (inactive) |
| COc1cccc(Nc2cc3c(cn2)CN(C)CCN3C)c1 | 39.8 µM (active) | – |
| C=CCN(C)C[C@H]1CN2CC[C@H]1C[C@@H]2CNC(=O)Nc1cccc(SC)c1 | – | -10.3% (inactive) |
| O=C(Nc1ccccc1)N1C[C@@H]2C[C@H](C1)c1c(-c3ccc(Cl)cc3)ccc(=O)n1C2 | – | 5.39% (inactive) |
| COc1ccc(C(=O)NC[C@H]2C[C@@H]3CCN2C[C@@H]3c2cc(-c3ccccc3)nn2C)cc1 | – | -3.92% (inactive) |
| Cc1ccc(C(=O)N2[C@H]3CC[C@@H]2c2cnc(-c4ccccc4)nc2C3)c(C)c1 | 20 µM (active) | – |
| C#C[C@H]1CN2CC[C@H]1C[C@@H]2COC(=O)Nc1cc(OC)cc(OC)c1 | – | -16.9% (inactive) |
| Cc1cccc(C(=O)N2[C@H]3CC[C@@H]2c2cnc(-c4ccccc4)nc2C3)c1 | – | 2.26% [at 115 µM] (inactive) |

From PubChem BioAssay AID1347043 (National Center for Advancing Translational Sciences (NCATS), 2019)
